Rows were chosen to be rich in hits. Some 10% of all compounds tested hit in one or more screens of this group.
Lamin A splicing – changes lamin A minigene splicing in HeLa cells; HeLa LMNA splicing GFP/RFP minigene ratio, 48 h; Potency, µM (top dose mostly 46.1 µM), inactives show top-dose ratio change, negative = inhibition, hits mostly inhibitors; 200,000 compounds, 0.01% hits; active = well fitted inhibition curve with a large enough effect in the signal ratio, with a control signal flat, not every such curve was filed as active; inconclusive = small, poorly fitted or top-dose-only effect, or effect the other way, or a change in a side signal; the % refers to the signal ratio; also: potency is read from the fitted curve at half-maximal effect
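S3 HeLa cells stably expressing lamin A-EGFP splicing minigene plus DsRed2, 600 cells/well, 48 h compound exposure at 37C. Laser-scanning cytometry; analysed as GFP (500-530 nm)/RFP (575-640 nm) total intensity ratio; 0.5% DMSO vehicle.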
HPGD block – inhibitors of human 15-hydroxyprostaglandin dehydrogenase (HPGD); P15428; purified HPGD, NADH fluorescence kinetic, PGE2 substrate; Potency, µM, for inactives: at the highest dose activity change, negative = inhibition, usual class: inhibitors; 150,000 compounds, 4.3% hits; AID 894; also: potency is read from the fitted curve at half-maximal effect
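NADH formation kinetics: reaction with 30 uM PGE2 and 1 mM NAD+ (final), 20 nM enzyme, Tris-HCl pH 8 with Tween 20, after 15 min compound preincubation at room temperature. Fluorescence change, last versus first of five reads.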
ALOX12 inhib – 12-hLO (ALOX12) enzyme inhibition; P18054; Potency, µM (highest dose often 57.1 µM), inactives show at the top dose activity change, negative = inhibition, most hits filed as inhibitors; purified 12-hLO, xylenol orange hydroperoxide absorbance; 150,000 compounds, 0.12% hits; active = well fitted inhibition curve with a large enough effect; inconclusive = small, poorly fitted or top-dose-only effect; also: potency is read from the fitted curve at half-maximal effect; nearly all actives have a fitted effect of over 55% in size
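Hydroperoxide output read as Fe(III)-xylenol orange absorbance, 573-to-405 nm ratio, after 30 min reaction with 40 uM arachidonic acid. Enzyme: 150 nM purified human 12hLO, 15 min compound preincubation; 25 mM Hepes pH 7.0, room temperature.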
ALDH1A1 inh – blocks purified human ALDH1A1 activity; P00352; Purified ALDH1A1, NADH fluorescence, propionaldehyde substrate; Potency, µM (titrated, usually from 75.3 µM), inactives show at the top dose activity, negative = inhibition, most hits filed as inhibitors; 220,000 compounds, 7.3% hits;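 also: potency is read from the fitted curve at half-maximal effect; plate controls were no enzyme wells and a reference inhibitor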
Target sequence (P00352 whole entry, looked up): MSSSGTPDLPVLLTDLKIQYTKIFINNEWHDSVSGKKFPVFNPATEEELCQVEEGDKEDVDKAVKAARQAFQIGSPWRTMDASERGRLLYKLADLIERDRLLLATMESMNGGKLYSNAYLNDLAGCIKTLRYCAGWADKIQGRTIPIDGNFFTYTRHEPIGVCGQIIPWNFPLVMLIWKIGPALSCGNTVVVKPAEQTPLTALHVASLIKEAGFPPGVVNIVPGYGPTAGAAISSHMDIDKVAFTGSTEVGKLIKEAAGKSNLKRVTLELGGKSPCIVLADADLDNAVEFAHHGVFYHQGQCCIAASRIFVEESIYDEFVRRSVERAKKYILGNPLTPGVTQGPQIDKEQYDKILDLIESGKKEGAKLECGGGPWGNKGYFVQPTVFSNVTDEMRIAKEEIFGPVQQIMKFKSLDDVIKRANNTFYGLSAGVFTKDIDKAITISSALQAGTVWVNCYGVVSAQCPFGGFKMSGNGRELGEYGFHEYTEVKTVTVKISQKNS
PNC inhibitor – blocks assembly of the perinucleolar compartment | activity change (PNC), negative = inhibition, % at 10 µM | PC3M PTB-GFP, PNC prevalence imaging, 16 h; stronger effect = lower value | AID 2417 | 140,000 compounds, 3.1% hits;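 active = readout at or below -70, meaning at least 70% loss of cells showing the perinucleolar compartment, a nuclear body marking cancer cells; inconclusive = readout between -30 and a set limit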;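 also: plate controls were DMSO wells for no effect and camptothecin positive control wells for full effect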
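PC3M cells stably expressing PTB-GFP, 750–1000 cells/well, treated 16 h at 37 °C with compound (23 nl of library stock), in duplicate. After paraformaldehyde fixation and Hoechst stain, imaged at 20x; PNC prevalence scored by image analysis.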
Active calls of the source: *; ? = inconclusive; . = no result given; [ ] = remark or other dose. Unless noted, calls follow the shape of the dose curve; as a rule, active = well fitted inhibition curve with a large enough effect (not every such curve was filed as active); inconclusive = small, poorly fitted or top-dose-only effect, or another doubt; inactive = no such curve, though single readings can be large or run the other way. Unless noted, % is scaled to controls: 0 for no effect and ±100 for the full control effect.

SMILES	Lamin A splicing	HPGD block	ALOX12 inhib	ALDH1A1 inh	PNC inhibitor
COc1ccc2[nH]cc(CCNc3ccnc(-c4ccc(C(=O)N(C)C)cc4)n3)c2c1	?	.	.	10.7%	.
COc1ccc(C)c2sc(N(Cc3cccnc3)C(=O)CCc3ccccc3)nc12	-9.4%[46 µM]	.	.	.	.
O=C1C(Cl)=C(N2CCN(c3ccccc3[N+](=O)[O-])CC2)C(=O)c2ccccc21	?	-20.7%	4.3%	7.08µM*	?
COc1cc(-c2ccno2)ccc1S(=O)(=O)N1CCN(c2ccc(C(C)=O)cc2)CC1	-11.2%[46 µM]	.	.	.	.
Clc1ccc(-c2nnc(NCc3ccccc3)c3ccccc23)cc1	-21.4%	5.62µM*	-3.2%	22.4µM*	-25.4
O=C(O)CCc1ccc(-c2cccs2)n1-c1ccc(C(=O)O)cc1	-0.2%	-10.8%	-10.3%	12.6µM*	-4.2
COc1cc(S(=O)(=O)NCCc2c(C)[nH]c3ccc(C)cc23)ccc1Br	-15.3%[46 µM]	.	.	.	.
Cn1nc(-c2ccc(N3CCN(CCO)CC3)c([N+](=O)[O-])c2)c2ccccc2c1=O	.	.	.	4.47µM*	.
COc1ccc(C(=O)CN2CCN(S(=O)(=O)c3cccc([N+](=O)[O-])c3)CC2)cc1	-14.4%	-13.0%	-4.9%	10µM*	-16.4
O=C(c1ccc(F)cc1)c1ccc(N2CCCC2)cc1	-2.0%	28.2µM*	-19.8%	20µM*	34.5
O=C(NC1CC2CCCC(C1)N2Cc1ccccc1)C1CCCCC1 (centres undefined)	?	.	.	6.0%	.
CCCC[n+]1ccn(C2=C([O-])c3ccccc3C(=O)/C2=N\S(=O)(=O)c2ccccc2)c1	-2.5%	-14.6%	-16.2%	?	42.1
CC[C@@]1(c2ccccc2)NC(=O)N(C)C1=O	24.2%	.	.	.	.
O=C(NCc1cccs1)c1ccccc1	8.2%	25.1µM*	4.3%	6.5%	28.8
COc1ccc(C(=O)COC(=O)C(CCCCN2C(=O)C3C4C=CC(C4)C3C2=O)N2C(=O)C3C4C=CC(C4)C3C2=O)cc1 (centres undefined)	4.1%	-2.1%	4.7%	10µM*	5.0
CC(=O)C(Cc1ccccc1)NC(=O)CCl (centres undefined)	.	.	.	22.4µM*	.
CCC(=O)Nc1cccc(-c2cc3ccccc3oc2=O)c1	.	.	.	-1.1%	.
CCOC(=O)C1CSc2[nH]c(=O)sc2C1c1ccccc1 (centres undefined)	0.5%	-6.8%	-1.3%	28.2µM*	5.0
COc1ccc(S(=O)(=O)/N=C2/NC(=O)/C(=C\c3ccco3)S2)cc1	-12.0%	28.2µM*	?	17.8µM*	3.8
Cc1cc(=O)[nH]c(N/N=C/c2sccc2C)n1	-14.0%	39.8µM*	-5.5%	3.3%	-9.4
C/C(=N\NC(=O)CSc1nc2ccccc2o1)c1ccc(O)cc1	.	.	.	23.8µM*	.
CCS(=O)(=O)NCCc1csc2nc(-c3ccc(OC)cc3)nn12	15.7%[46 µM]	.	.	.	.
CN1CCN(C(=O)C(=O)Nc2c3c(nn2-c2ccc(Cl)cc2)CSC3)CC1	-7.0%[46 µM]	.	.	.	.
CCC(=O)Nc1ccc(C(=O)CSc2nnc(-c3ccccc3F)n2CCc2ccccc2)cc1	-6.9%	-6.1%	-2.0%	22.4µM*	16.5
COc1ccc(/C=C2\SC(=S)N(C(Cc3ccccc3)C(=O)O)C2=O)cc1 (centres undefined)	-3.4%[46 µM]	.	.	?	.
SMILES	Lamin A splicing	HPGD block	ALOX12 inhib	ALDH1A1 inh	PNC inhibitor
COc1cc(OC)c(NC(=O)CN2C(=O)CCn3nc(-c4cccn4C)cc32)cc1Cl	-7.7%[46 µM]	.	.	.	.
CCc1ccc(NC(=O)Cn2ccn(-c3ccc(C)c(C)c3)c(=O)c2=O)cc1	17.4%[46 µM]	.	.	.	.
COC(=O)NNS(=O)(=O)c1ccc(C)cc1	5.3%	-5.4%	-1.9%	-9.4%	-98.7*
O=S(=O)(/N=S1/CC=CCN1S(=O)(=O)c1ccccc1)c1ccccc1 (centres undefined)	-16.8%	7.94µM*	-21.2%	2µM*	?
CCOC(=O)c1ccc(NC(=O)CSCc2ccco2)cc1	-12.5%	-27.2%	-12.5%	2.24µM*	11.3
CCC(=O)N1CC23C=CC(CC2CC12CCCCC2)O3 (centres undefined)	-0.7%	-3.7%	-3.0%	15.8µM*	-124.2*
Cc1cc(O)c(C2=Nc3ccccc3SC(c3ccc(Cl)cc3)C2)c(=O)o1 (centres undefined)	?	-3.6%	2.8%	2.7%	-26.0
CCCCOc1ccc(CN2CCC(O)CC2)cc1	1.4%	-19.5%	3.1%	31.6µM*	-100.0*
CC(C)CCOc1cccc(OCC(=O)NC2CCS(=O)(=O)C2)c1 (centres undefined)	-11.1%	-6.9%	6.6%	-2.6%	-6.2
COC(=O)Nc1ccccc1C(=O)N1CCCCC1	-10.5%	-18.9%	0.5%	?	68.5

Bioassay records as filed in PubChem BioAssay.
